The source made the active and inactive calls. Rule for the calls: active = hit-call score of the fitted dose curve at least 0.9, where 1 is the maximum; inactive = score below 0.9.
Experiments:
Conditions in all cases: mRNA level, 48 h; actives raise or lower the signal
[1] = read-out: Forkhead box O1 (FOXO1), FOXO1 (gene 2308); assay: LTEA_HepaRG_FOXO1: Life Technologies and Expression Analysis (LTEA) Assay for Forkhead box O1 (FOXO1) using HepaRG (AID 2283456)
Outline: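 Readout is FOXO1 transcript level by multiplexed qRT-PCR against three housekeeping genes, curve-fitted in both directions relative to 0.5% DMSO vehicle. Human HepaRG cultures received chemicals for 48 h, up to 100 uM in half-log steps.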

[2] = read-out: growth arrest and DNA damage 45 (GADD45A), GADD45A (gene 1647); assay: LTEA_HepaRG_GADD45A: Life Technologies and Expression Analysis (LTEA) Assay for growth arrest and DNA damage 45 (GADD45A) using HepaRG (AID 2283458)
Outline: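 Differentiated HepaRG cells were exposed in duplicate for 48 h in serum-free induction medium to 8-point half-log concentrations up to 100 uM in 0.5% DMSO. GADD45A mRNA was measured by TaqMan qRT-PCR, normalized to ACTB, GAPDH and POLR2A, with bidirectional fitting versus DMSO.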

[3] = read-out: Forkhead box O3 (FOXO3), FOXO3 (gene 2309); assay: LTEA_HepaRG_FOXO3: Life Technologies and Expression Analysis (LTEA) Assay for Forkhead box O3 (FOXO3) using HepaRG (AID 2283459)
Outline: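 HepaRG, 48 h post-dose; 8 conc., half-log from 100 uM, 0.5% DMSO, duplicates; serum-free induction medium. Readout: FOXO3 mRNA, TaqMan qRT-PCR, housekeeping-normalized. Bidirectional curve fit vs DMSO baseline.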

[4] = read-out: ABC Transporter (ABCB1), ABCB1 (gene 5243); assay: LTEA_HepaRG_ABCB1: Life Technologies and Expression Analysis (LTEA) Assay for ABC Transporter (ABCB1) using HepaRG (AID 2283460)
Outline: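 Expression of ABCB1 was quantified by qRT-PCR against three housekeeping genes after human HepaRG cultures received test chemicals for 48 hours. Concentrations spanned eight half-log steps topping at 100 uM in 0.5% DMSO; gain or loss of signal was fitted relative to vehicle.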

[5] = read-out: growth arrest and DNA damage 45 (GADD45B), GADD45B (gene 4616); assay: LTEA_HepaRG_GADD45B: Life Technologies and Expression Analysis (LTEA) Assay for growth arrest and DNA damage 45 (GADD45B) using HepaRG (AID 2283461)
Outline: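 qRT-PCR read-out (Fluidigm TaqMan, housekeeping-normalized) of mRNA change in human HepaRG cells after 48 h chemical exposure; 8-point curve, top 100 uM, half-log steps, 0.5% DMSO vehicle; gain or loss fitted relative to DMSO baseline.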

[6] = read-out: ABC Transporter (ABCC3), ABCC3 (gene 8714); assay: LTEA_HepaRG_ABCC3: Life Technologies and Expression Analysis (LTEA) Assay for ABC Transporter (ABCC3) using HepaRG (AID 2283462)
Outline: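 qRT-PCR read-out of ABCC3 transcript, normalized to three housekeeping genes (ACTB, GAPDH, POLR2A), after 48 h chemical exposure of human HepaRG cells. Eight half-log concentrations, highest 100 uM, in 0.5% DMSO; gain or loss fitted relative to DMSO baseline.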

[7] = read-out: ABC Transporter (ABCB11), ABCB11 (gene 8647); assay: LTEA_HepaRG_ABCB11: Life Technologies and Expression Analysis (LTEA) Assay for ABC Transporter (ABCB11) using HepaRG (AID 2283463)
Outline: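 ABCB11 transcript levels are read by Fluidigm TaqMan qRT-PCR after 48 h chemical treatment of human HepaRG cells. Concentrations span 100 uM downward in half-log steps with 0.5% DMSO; gain or loss is fitted against DMSO controls.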

[8] = read-out: ABC Transporter (ABCC2), ABCC2 (gene 1244); assay: LTEA_HepaRG_ABCC2: Life Technologies and Expression Analysis (LTEA) Assay for ABC Transporter (ABCC2) using HepaRG (AID 2283464)
Outline: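 qRT-PCR (TaqMan, Fluidigm array) read-out of ABCC2 mRNA, normalized to three housekeeping genes. Differentiated HepaRG cells were treated 48 h in serum-free induction medium with 8-point half-log series from 100 uM in 0.5% DMSO; curves fitted bidirectionally relative to DMSO.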

[9] = read-out: Broad substrate specificity ATP-binding cassette transporter ABCG2 (Homo sapiens) (UniProt Q9UNQ0); assay: LTEA_HepaRG_ABCG2: Life Technologies and Expression Analysis (LTEA) Assay for ABC Transporter (ABCG2) using HepaRG (AID 2283465)
Outline: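 Read-out is ABCG2 mRNA induction or loss quantified by qRT-PCR after 48 h chemical treatment of human HepaRG cells, normalized to three housekeeping genes. Concentrations reached 100 uM top in half-log steps; fitting was bidirectional against 0.5% DMSO.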

[10] = read-out: ATP-citrate lyase (ACLY), ACLY (gene 47); assay: LTEA_HepaRG_ACLY: Life Technologies and Expression Analysis (LTEA) Assay for ATP-citrate lyase (ACLY) using HepaRG (AID 2283466)
Outline: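 HepaRG, 48 h exposure, 8-pt half-log dilutions (top 100 uM), 0.5% DMSO. Readout: ACLY mRNA, TaqMan qRT-PCR, housekeeping-normalized (ACTB/GAPDH/POLR2A). Bidirectional curve fit vs DMSO.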

[11] = read-out: Peroxisomal acyl-coenzyme A oxidase 1 (ACOX1) gene, ACOX1 (gene 51); assay: LTEA_HepaRG_ACOX1: Life Technologies and Expression Analysis (LTEA) Assay for Peroxisomal acyl-coenzyme A oxidase 1 (ACOX1) gene using HepaRG (AID 2283467)
Outline: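 Measured by qRT-PCR against three housekeeping genes: ACOX1 transcript change in human HepaRG cells after 48 h dosing. Concentrations ran up to 100 uM in half-log steps. Curves were fitted bidirectionally relative to 0.5% DMSO.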

[12] = read-out: Alkaline Phosphatase, Placental (ALPP) gene, ALPP (gene 250); assay: LTEA_HepaRG_ALPP: Life Technologies and Expression Analysis (LTEA) Assay for Alkaline Phosphatase, Placental (ALPP) gene using HepaRG (AID 2283468)
Outline: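 qRT-PCR readout of ALPP mRNA (Fluidigm TaqMan), normalized to ACTB/GAPDH/POLR2A, after 48 h chemical exposure of HepaRG cells; 8-point half-log series, top 100 uM, 0.5% DMSO vehicle. Bidirectional curve fit versus DMSO baseline.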

[13] = read-out: Bcl-2 (BAD) gene, BAD (gene 572); assay: LTEA_HepaRG_BAD: Life Technologies and Expression Analysis (LTEA) Assay for Bcl-2 (BAD) gene using HepaRG (AID 2283469)
Outline: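 BAD transcript change, measured by qRT-PCR against three housekeeping genes and fitted in both directions relative to 0.5% DMSO, after 48 h chemical treatment of human HepaRG liver cells at concentrations up to 100 uM.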

[14] = read-out: Bcl-2 (BAX) gene, BAX (gene 581); assay: LTEA_HepaRG_BAX: Life Technologies and Expression Analysis (LTEA) Assay for Bcl-2 (BAX) gene using HepaRG (AID 2283470)
Outline: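 Differentiated human HepaRG cells, plated 48 h then switched to serum-free induction medium, were exposed 48 h to 8 half-log concentrations up to 100 uM in 0.5% DMSO; BAX mRNA measured by qRT-PCR, normalized to ACTB, GAPDH, POLR2A.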

[15] = read-out: adenosine kinase (ADK) gene, ADK (gene 132); assay: LTEA_HepaRG_ADK: Life Technologies and Expression Analysis (LTEA) Assay for adenosine kinase (ADK) gene using HepaRG (AID 2283471)
Outline: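 HepaRG (human liver), 48 h chemical exposure, 8-pt half-log series, top 100 uM, 0.5% DMSO vehicle. Readout: ADK mRNA by qRT-PCR vs housekeeping genes; bidirectional curve fit relative to DMSO baseline.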

[16] = read-out: Alpha-fetoprotein (AFP) gene, AFP (gene 174); assay: LTEA_HepaRG_AFP: Life Technologies and Expression Analysis (LTEA) Assay for Alpha-fetoprotein (AFP) gene using HepaRG (AID 2283472)
Outline: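 Human HepaRG cells plated 48 h, then switched to serum-free induction medium and exposed in duplicate for 48 h to 8-point half-log series from 100 uM in 0.5% DMSO. AFP mRNA by qRT-PCR, normalized to ACTB, GAPDH, POLR2A; bidirectional fit versus DMSO.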

[17] = read-out: BCL2L11 (gene 10018); assay: LTEA_HepaRG_BCL2L11: Life Technologies and Expression Analysis (LTEA) Assay for Bcl-2 (BCL2L11) gene using HepaRG (AID 2283473)
Outline: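 HepaRG, 48 h exposure, 8-pt half-log series from 100 uM in 0.5% DMSO, duplicates; qRT-PCR (Fluidigm TaqMan) for BCL2L11, housekeeping-normalized; bidirectional curve fit relative to DMSO baseline.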

[18] = read-out: Apolipoprotein A-V (APOA5) gene, APOA5 (gene 116519); assay: LTEA_HepaRG_APOA5: Life Technologies and Expression Analysis (LTEA) Assay for Apolipoprotein A-V (APOA5) gene using HepaRG (AID 2283474)
Outline: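 HepaRG, 48 h chemical exposure in serum-free induction medium, 8-pt half-log series (top 100 uM), 0.5% DMSO vehicle, duplicates. Readout: APOA5 mRNA by qRT-PCR, housekeeping-normalized; bidirectional fit vs DMSO baseline.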

[19] = read-out: Apoptosis regulator Bcl-2 (Homo sapiens) (UniProt P10415); assay: LTEA_HepaRG_BCL2: Life Technologies and Expression Analysis (LTEA) Assay for Bcl-2 gene using HepaRG (AID 2283475)
Outline: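 Differentiated HepaRG cells in serum-free induction medium were exposed for 48 h to eight half-log concentrations up to 100 uM in 0.5% DMSO, in duplicate. BCL2 mRNA was quantified by TaqMan qRT-PCR normalised to ACTB, GAPDH and POLR2A, with bidirectional fitting versus DMSO.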

Measured: AC50

Apoptosis regulator Bcl-2 (Homo sapiens), sequence (P10415 whole entry, looked up): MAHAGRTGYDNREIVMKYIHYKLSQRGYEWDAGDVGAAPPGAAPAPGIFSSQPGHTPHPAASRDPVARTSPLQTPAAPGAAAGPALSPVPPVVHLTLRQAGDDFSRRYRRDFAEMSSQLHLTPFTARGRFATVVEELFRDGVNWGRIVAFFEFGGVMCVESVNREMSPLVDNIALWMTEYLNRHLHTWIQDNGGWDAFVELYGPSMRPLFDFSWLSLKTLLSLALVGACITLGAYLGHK
Broad substrate specificity ATP-binding cassette transporter ABCG2 (Homo sapiens), sequence (Q9UNQ0 whole entry, looked up): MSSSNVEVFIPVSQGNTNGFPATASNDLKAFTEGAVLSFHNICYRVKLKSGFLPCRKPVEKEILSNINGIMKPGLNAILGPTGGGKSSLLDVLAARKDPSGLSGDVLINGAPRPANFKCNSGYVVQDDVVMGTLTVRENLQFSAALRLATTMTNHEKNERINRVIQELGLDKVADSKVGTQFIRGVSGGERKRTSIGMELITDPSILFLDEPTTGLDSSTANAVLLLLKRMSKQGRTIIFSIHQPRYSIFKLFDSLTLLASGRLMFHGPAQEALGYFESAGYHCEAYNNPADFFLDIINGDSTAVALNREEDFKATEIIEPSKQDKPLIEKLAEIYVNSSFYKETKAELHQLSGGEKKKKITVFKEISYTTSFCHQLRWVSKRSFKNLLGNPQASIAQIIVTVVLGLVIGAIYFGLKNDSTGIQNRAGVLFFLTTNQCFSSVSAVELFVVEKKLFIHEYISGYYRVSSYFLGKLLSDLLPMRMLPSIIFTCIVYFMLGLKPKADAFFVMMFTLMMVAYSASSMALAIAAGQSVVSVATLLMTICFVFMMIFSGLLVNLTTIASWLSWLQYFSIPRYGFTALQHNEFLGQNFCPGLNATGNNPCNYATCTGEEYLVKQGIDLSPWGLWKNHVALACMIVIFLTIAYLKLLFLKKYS

CO[C@@H]1COCC[C@@H]1N[C@@H]1CC[C@@](C(=O)N2CCc3ncc(C(F)(F)F)cc3C2)(C(C)C)C1
inactive: all assays above

CC(=O)O
inactive: all assays above

N[C@@H](Cc1c[nH]c2ccccc12)C(=O)O
inactive: all assays above

COc1ccc(C(=O)Nc2nc3ccccc3c(NCc3ccccc3)c2C#N)cc1
active: [5] 16 µM | [7] 13.3 µM | [9] 17.4 µM | [10] 16.5 µM | [11] 13.3 µM | [16] 21.7 µM | [17] 10.8 µM
inactive: all other assays above

CCCC[C@H]1CN(CC2CCOCC2)C(=O)OC12CCN(C1(C)CCN(C(=O)c3c(C)ncnc3C)CC1)CC2
inactive: all assays above

O=C(O)CN(CC(=O)O)CC(=O)O
inactive: all assays above

COC(=O)[C@H]1[C@H]2C[C@@H]3c4[nH]c5cc(OC)ccc5c4CCN3C[C@H]2C[C@@H](OC(=O)c2cc(OC)c(OC)c(OC)c2)[C@@H]1OC
active: [4] 9.75 µM | [6] 49.8 µM | [7] 31.4 µM | [8] 67.4 µM | [11] 42.2 µM | [12] 25.9 µM | [16] 60.8 µM | [18] 55.6 µM | [19] 42.2 µM
not listed: [10]
inactive: all other assays above

CCCCCCCCCCCCCCOS(=O)(=O)O
active: [16] 50 µM
inactive: all other assays above

Cc1ccc(C(C)(C)C)c(O)c1
not listed: [10]
inactive: all other assays above

CCCCc1nc2cccnc2n1Cc1ccc(-c2ccccc2-c2nnn[nH]2)cc1
active: [4] 50 µM | [7] 89.8 µM | [8] 50 µM | [9] 27.1 µM | [12] 15.5 µM | [16] 33.2 µM
not listed: [10]
inactive: all other assays above

CN(C)C(=O)NC1(c2ccccc2)CCN(CCC[C@]2(c3ccc(Cl)c(Cl)c3)CCCN(C(=O)c3ccccc3)C2)CC1
active: [1] 18.7 µM | [2] 12.5 µM | [5] 20.3 µM | [7] 23.6 µM | [8] 19.4 µM | [12] 24 µM | [14] 19.6 µM | [15] 12.5 µM | [18] 21.3 µM
inactive: all other assays above

CC(C)(C)c1ccccc1
inactive: all assays above

From PubChem BioAssay (EPA / NIEHS)
